Laboratory results reported in PubChem BioAssay (Tox21).
Several values for one entry are separate records, joined by “and”; a condition that tells them apart may be missing. Identical values can stand only once. Results filed as inconclusive are left out. Where a call stands in place of a potency, no number is given. A structure can be active in one record and inactive in another. Activity calls are given as the source filed them. Unless noted, the call rests on the fitted dose curve; in most records, active means well fitted curve in the direction sought with a large enough effect in the repeat runs; inconclusive means weak or mixed curves; inactive means no such curve, though single readings can be large; an effect the other way counts as inactive or inconclusive.

Experiments:
[1] = qHTS assay to identify small molecule antagonists of the sonic hedgehog signaling (Shh) pathway (AID 1259369; calls by dose curve; further: nearly all actives have a fitted effect of over 45% in size; further: potency means the concentration at half of the fitted maximal effect)
Summary of the method: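 NIH/3T3-derived Gli1-Luc reporter cells plated 4 h, dosed with compound, then stimulated with conditioned medium for 24 h at 37 C. Firefly luciferase luminescence read after 30 min with detection reagent at room temperature.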

[2] = qHTS assay to identify small molecule agonists of the androgen receptor (AR) signaling pathway in the presence of an antagonist - cell viability counter screen (AID 1259379); further: nearly all actives have a fitted effect of over 25% in size; further: potency means the concentration at half of the fitted maximal effect
Summary of the method: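 MDA-kb2 cells (MMTV-luciferase, AR/GR), 3,000/well, 5 h attachment, then 3.0 µM nilutamide (final) and compounds at 15 concentrations. Viability by CellTiter-Fluor fluorescence after 16 h at 37 °C, 0% CO2, in the reporter wells.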

[3] = qHTS assay to identify small molecule agonists of the estrogen receptor beta (ER-beta) signaling pathway - cell viability counter screen (AID 1259380); further: nearly all actives have a fitted effect of over 30% in size; further: potency means the concentration at half of the fitted maximal effect
Summary of the method: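 ER-beta-UAS-bla HEK293T cells in medium with 2% charcoal-stripped FBS, pre-incubated 6 hr, then treated 16 hr at 37C. Cytotoxicity read in the same wells by CellTiter-Glo luminescence after 30 min at room temperature.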

[4] = qHTS assay to identify small molecule antagonists of the estrogen receptor beta (ER-beta) signaling pathway - cell viability counter screen (AID 1259382); further: nearly all actives have a fitted effect of over 55% in size; further: potency means the concentration at half of the fitted maximal effect
Summary of the method: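 ER-beta-UAS-bla HEK293T cells in 2% charcoal-stripped FBS medium, treated with compound plus 1 nM 17-beta-estradiol for 16 h at 37C. Viability read by CellTiter-Glo luminescence after 30 min at room temperature in the same wells.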

[5] = qHTS assay to identify small molecule agonists or antagonists of the thyroid stimulating hormone receptor (TSHR) signaling pathway - wild type cell line counter screen (AID 1259384; calls by dose curve; further: potency means the concentration at half of the fitted maximal effect)
Summary of the method: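 Wild-type Hek293 cells, 800/well, 18 h at 37C, then compound with Ro20-1724 for 30 min RT. cAMP by HTRF (cAMP-d2/anti-cAMP cryptate), 1 h RT, fluorescence read. 15 concentrations, triplicates.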

[6] = biological target: Thyrotropin receptor (Homo sapiens) (UniProt P16473); experiment: qHTS assay to identify small molecule antagonists of the thyroid stimulating hormone receptor (TSHR) signaling pathway (AID 1259385; calls by dose curve; further: nearly all actives have a fitted effect of over 20% in size; further: potency means the concentration at half of the fitted maximal effect)
Sequence of Thyrotropin receptor (Homo sapiens) (P16473 whole entry, looked up): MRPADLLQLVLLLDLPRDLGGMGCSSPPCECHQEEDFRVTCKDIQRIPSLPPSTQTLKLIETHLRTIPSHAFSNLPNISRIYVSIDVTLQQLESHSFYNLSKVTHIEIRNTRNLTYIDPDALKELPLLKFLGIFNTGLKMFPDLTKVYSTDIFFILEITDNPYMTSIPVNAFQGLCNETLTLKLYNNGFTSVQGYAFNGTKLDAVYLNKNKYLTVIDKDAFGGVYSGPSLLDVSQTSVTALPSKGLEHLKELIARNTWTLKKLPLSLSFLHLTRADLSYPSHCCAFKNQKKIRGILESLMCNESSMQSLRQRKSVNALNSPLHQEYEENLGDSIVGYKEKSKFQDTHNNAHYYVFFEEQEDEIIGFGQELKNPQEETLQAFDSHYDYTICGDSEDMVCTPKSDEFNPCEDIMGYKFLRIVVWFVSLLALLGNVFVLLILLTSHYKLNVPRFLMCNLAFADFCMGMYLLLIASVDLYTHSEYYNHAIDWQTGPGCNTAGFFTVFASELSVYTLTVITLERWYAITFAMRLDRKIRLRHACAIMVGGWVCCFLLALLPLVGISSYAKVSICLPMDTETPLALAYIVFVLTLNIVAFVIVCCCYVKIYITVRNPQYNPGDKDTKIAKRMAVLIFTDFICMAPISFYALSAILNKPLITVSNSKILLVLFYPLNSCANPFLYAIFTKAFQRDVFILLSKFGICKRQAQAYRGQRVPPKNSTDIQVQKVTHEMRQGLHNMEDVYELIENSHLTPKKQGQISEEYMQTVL
Summary of the method: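 TSHR-HEK293 cells (800/well) plated 18 h, then compounds with Ro20-1724 and TSH at 1.5 ng/mL final, 30 min at room temperature. cAMP quantified by HTRF (cAMP-d2/anti-cAMP-cryptate, 1 h); 15 concentrations in triplicate.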

[7] = biological target: Progesterone receptor (Homo sapiens) (UniProt P06401); experiment: qHTS assay to identify small molecule agonists of the progesterone receptor (PR) signaling pathway (AID 1346784; calls by dose curve; further: nearly all actives have a fitted effect of over 30% in size; further: potency means the concentration at half of the fitted maximal effect)
Sequence of Progesterone receptor (Homo sapiens) (P06401 whole entry, looked up): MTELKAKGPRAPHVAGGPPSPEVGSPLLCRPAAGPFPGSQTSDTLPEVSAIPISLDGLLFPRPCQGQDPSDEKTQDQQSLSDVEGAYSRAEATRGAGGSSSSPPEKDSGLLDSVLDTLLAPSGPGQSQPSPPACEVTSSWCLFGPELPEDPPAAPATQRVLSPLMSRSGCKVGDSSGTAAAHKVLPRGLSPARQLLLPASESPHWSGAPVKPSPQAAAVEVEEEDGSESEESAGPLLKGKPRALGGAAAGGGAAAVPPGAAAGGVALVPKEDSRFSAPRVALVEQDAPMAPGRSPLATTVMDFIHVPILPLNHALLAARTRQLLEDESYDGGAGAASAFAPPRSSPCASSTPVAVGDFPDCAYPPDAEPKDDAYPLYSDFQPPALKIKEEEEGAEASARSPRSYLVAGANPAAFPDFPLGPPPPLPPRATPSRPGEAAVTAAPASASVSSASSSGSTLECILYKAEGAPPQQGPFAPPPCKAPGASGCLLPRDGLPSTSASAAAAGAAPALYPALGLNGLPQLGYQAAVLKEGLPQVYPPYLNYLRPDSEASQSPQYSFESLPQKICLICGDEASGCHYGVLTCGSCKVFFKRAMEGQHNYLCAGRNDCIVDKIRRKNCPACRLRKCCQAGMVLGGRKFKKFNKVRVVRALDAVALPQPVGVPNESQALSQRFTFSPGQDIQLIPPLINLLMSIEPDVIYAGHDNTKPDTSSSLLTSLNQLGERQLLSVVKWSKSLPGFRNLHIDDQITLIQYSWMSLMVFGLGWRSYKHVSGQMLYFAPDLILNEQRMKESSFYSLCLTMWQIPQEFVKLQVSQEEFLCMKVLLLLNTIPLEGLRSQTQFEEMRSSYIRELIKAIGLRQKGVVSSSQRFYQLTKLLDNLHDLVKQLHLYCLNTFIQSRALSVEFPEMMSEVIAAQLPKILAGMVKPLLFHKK
Summary of the method: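 Agonist mode, quantitative HTS format in a HEK 293T line expressing a UAS-controlled beta-lactamase reporter; 16 hr compound exposure at 37C in 2% charcoal-stripped FBS, then LiveBLAzer B/G FRET fluorescence.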

[8] = qHTS assay to identify small molecule antagonists of the progesterone receptor (PR) signaling pathway - cell viability counter screen (AID 1346798); further: nearly all actives have a fitted effect of over 50% in size; further: potency means the concentration at half of the fitted maximal effect
Summary of the method: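 Same-well multiplex: after 16 hr at 37C with compound and R5020 stimulation, HEK293T cells carrying a UAS-bla reporter received LiveBLAzer substrate (2 hr RT), then CellTiter-Glo (30 min RT) for luminescent viability.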

[9] = qHTS assay to identify small molecule agonists of the progesterone receptor (PR) signaling pathway - cell viability counter screen (AID 1346799; calls by dose curve; further: nearly all actives have a fitted effect of over 45% in size; further: potency means the concentration at half of the fitted maximal effect)
Summary of the method: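 Counter screen for cytotoxicity: compound-treated PR-UAS-bla HEK293T cells (16 hr, 37C, 5% CO2) were assayed with CellTiter-Glo, luminescence measured after 30 min at room temperature.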

[10] = qHTS assay to identify small molecule antagonists of the TGF-beta/Smad signaling pathway - cell viability counter screen (AID 1346824); further: nearly all actives have a fitted effect of over 50% in size; further: potency means the concentration at half of the fitted maximal effect
Summary of the method: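 SBE-bla HEK 293T cells, incubated overnight, then compound plus 0.25 ng/mL TGF-beta1 (stock added) for 5 hr at 37 C. Viability was read in the same wells by CellTiter-Glo luminescence after 30 min at room temperature.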

[11] = qHTS assay to identify small molecule agonists of the TGF-beta/Smad signaling pathway - cell viability counter screen (AID 1346829); further: nearly all actives have a fitted effect of over 45% in size; further: potency means the concentration at half of the fitted maximal effect
Summary of the method: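 After overnight seating at 37 C and 5% CO2, reporter cells got compounds for 5 hr and FRET substrate for 2 hr; cell viability then came from CellTiter-Glo luminescence.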

[12] = qHTS assay to identify small molecule agonists of the TGF-beta/Smad signaling pathway (AID 1346859; active means well fitted activation curve with a large enough effect in the signal ratio in the repeat runs, not every such curve was filed as active; the % refers to the signal ratio; further: series mostly up to about 77 µM)
Summary of the method: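 Smad-responsive beta-lactamase reporter cells (HEK 293T) received compounds from DMSO stocks after overnight attachment, were incubated 5 hr, then treated 2 hr with FRET substrate before dual-emission fluorescence measurement (405 nm excitation).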

[13] = biological target: Thyrotropin-releasing hormone receptor (Homo sapiens) (UniProt P34981); experiment: qHTS assay to identify small molecule antagonists of the thyrotropin-releasing hormone receptor (TRHR) signaling pathway (AID 1346877; active means well fitted inhibition curve with a large enough effect in the repeat runs, not every such curve was filed as active; further: potency means the concentration at half of the fitted maximal effect)
Sequence of Thyrotropin-releasing hormone receptor (Homo sapiens) (P34981 whole entry, looked up): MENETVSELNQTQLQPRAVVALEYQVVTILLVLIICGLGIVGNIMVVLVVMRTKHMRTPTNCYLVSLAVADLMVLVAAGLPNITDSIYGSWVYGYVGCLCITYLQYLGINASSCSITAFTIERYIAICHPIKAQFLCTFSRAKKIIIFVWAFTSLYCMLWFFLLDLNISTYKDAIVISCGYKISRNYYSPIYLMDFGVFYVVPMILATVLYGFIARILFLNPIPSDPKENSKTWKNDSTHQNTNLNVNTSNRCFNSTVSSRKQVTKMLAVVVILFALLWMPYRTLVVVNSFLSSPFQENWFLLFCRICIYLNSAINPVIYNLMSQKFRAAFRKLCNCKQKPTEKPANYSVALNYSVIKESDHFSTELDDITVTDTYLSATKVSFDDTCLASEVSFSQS
Summary of the method: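 TRHR-expressing HEK293 cells loaded with calcium dye for 2 h at 37 C; compounds pre-incubated 5 min at room temperature before TRH challenge at 1 nM final. Intracellular calcium fluorescence read kinetically for 3 min; 15 concentrations in triplicate.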

[14] = biological target: Thyrotropin-releasing hormone receptor (Homo sapiens) (UniProt P34981); experiment: qHTS assay to identify small molecule agonists of the thyrotropin-releasing hormone receptor (TRHR) signaling pathway (AID 1346891; calls by dose curve; further: series mostly up to about 58 µM)
Summary of the method: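 Agonist-mode calcium mobilisation screen: TRHR-transfected HEK293 cells cultured overnight (18 h), dye-loaded for 2 h at 37 °C, exposed to compounds, and monitored by fluorescence for 3 min.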

[15] = qHTS assay to identify small molecule agonists of the estrogen receptor alpha (ER-alpha) signaling pathway in the presence of an antagonist - cell viability counter screen (AID 1259386);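 further: cells exposed to compounds for 22 h at 37 °C before the viability read; nearly all actives have a fitted effect of over 30% in size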; further: potency means the concentration at half of the fitted maximal effect
Summary of the method: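 Cell viability in VM7Luc4E2 cells (endogenous full-length ER-alpha) measured by CellTiter-Fluor fluorescence in the same wells as the luciferase screen. Cells pre-cultured 5 days in charcoal-stripped serum, then treated 22 h with compounds at 15 concentrations plus 10.0nM ICI-182,780.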

[16] = biological target: Progesterone receptor (Homo sapiens) (UniProt P06401); experiment: qHTS assay to identify small molecule antagonists of the progesterone receptor (PR) signaling pathway (AID 1346795; active means well fitted inhibition curve with a large enough effect in the signal ratio in the repeat runs, not every such curve was filed as active; the % refers to the signal ratio; further: potency means the concentration at half of the fitted maximal effect)
Summary of the method: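 HEK293T PR-UAS-bla reporter cells in charcoal-stripped serum (2%) received compound after a 6 hr settling period, followed by R5020 agonist at 1 nM final; 16 hr incubation preceded the FRET substrate step and fluorescence measurement.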

[17] = biological target: Estrogen receptor beta (Homo sapiens) (UniProt Q92731); experiment: qHTS assay to identify small molecule agonists of the estrogen receptor beta (ER-beta) signaling pathway (AID 1259377; active means well fitted activation curve with a large enough effect in the signal ratio in the repeat runs, not every such curve was filed as active; the % refers to the signal ratio)
Sequence of Estrogen receptor beta (Homo sapiens) (Q92731 whole entry, looked up): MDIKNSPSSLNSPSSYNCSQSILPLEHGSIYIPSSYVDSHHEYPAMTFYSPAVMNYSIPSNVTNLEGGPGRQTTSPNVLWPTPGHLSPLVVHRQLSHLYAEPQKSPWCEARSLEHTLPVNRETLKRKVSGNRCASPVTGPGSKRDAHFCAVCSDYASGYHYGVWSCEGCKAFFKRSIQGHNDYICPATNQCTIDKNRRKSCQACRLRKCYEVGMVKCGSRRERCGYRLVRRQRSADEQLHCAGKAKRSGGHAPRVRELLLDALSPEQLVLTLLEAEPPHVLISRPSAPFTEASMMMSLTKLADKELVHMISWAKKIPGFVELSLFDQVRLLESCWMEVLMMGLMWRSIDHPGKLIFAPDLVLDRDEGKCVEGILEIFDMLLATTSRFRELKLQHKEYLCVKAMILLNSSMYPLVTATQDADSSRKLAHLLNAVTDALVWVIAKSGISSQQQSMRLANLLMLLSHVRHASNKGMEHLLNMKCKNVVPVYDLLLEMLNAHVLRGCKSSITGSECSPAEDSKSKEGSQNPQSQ
Summary of the method: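 A UAS-controlled beta-lactamase reporter in ER-beta-UAS-bla HEK293T cells reports receptor activation. Compounds act for 16 hr at 37C in 2% charcoal-stripped serum, and a FRET substrate is read by fluorescence after 2 hours.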

[18] = biological target: Estrogen receptor beta (Homo sapiens) (UniProt Q92731); experiment: qHTS assay to identify small molecule antagonists of the estrogen receptor beta (ER-beta) signaling pathway (AID 1259378; active means well fitted inhibition curve with a large enough effect in the signal ratio in the repeat runs, not every such curve was filed as active; the % refers to the signal ratio; further: potency means the concentration at half of the fitted maximal effect)
Summary of the method: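 ER-beta-UAS-bla HEK293T cells in 2% charcoal-stripped FBS medium treated with compound plus 1nM final 17-beta-estradiol for 16 hr at 37C. Beta-lactamase reporter read by FRET substrate fluorescence after 2 hours at room temperature.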

[19] = biological target: Estrogen receptor (Homo sapiens) (UniProt P03372); experiment: qHTS assay to identify small molecule agonists of the estrogen receptor alpha (ER-alpha) signaling pathway in the presence of an antagonist (AID 1259383; calls by dose curve; further: top concentration of the series differs between compounds; nearly all actives have a fitted effect of over 15% in size)
Sequence of Estrogen receptor (Homo sapiens) (P03372 whole entry, looked up): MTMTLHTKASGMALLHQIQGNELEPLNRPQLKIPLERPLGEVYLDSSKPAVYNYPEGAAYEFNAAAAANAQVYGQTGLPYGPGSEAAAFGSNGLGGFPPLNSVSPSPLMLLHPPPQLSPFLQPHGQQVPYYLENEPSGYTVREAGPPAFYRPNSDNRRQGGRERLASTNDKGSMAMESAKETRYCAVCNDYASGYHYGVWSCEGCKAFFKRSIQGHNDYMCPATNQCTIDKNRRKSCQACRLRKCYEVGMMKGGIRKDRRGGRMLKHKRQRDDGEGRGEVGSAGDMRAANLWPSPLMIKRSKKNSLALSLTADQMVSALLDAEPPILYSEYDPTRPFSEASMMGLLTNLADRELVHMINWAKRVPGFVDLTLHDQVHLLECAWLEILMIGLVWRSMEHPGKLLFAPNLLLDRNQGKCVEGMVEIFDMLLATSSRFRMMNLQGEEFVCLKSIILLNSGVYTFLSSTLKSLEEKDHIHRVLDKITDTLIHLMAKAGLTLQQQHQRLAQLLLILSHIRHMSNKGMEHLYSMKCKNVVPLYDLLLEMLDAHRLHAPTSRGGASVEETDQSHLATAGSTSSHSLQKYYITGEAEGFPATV
Summary of the method: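 VM7Luc4E2 cells express endogenous full-length ER-alpha with an ERE-luciferase reporter and were hormone-deprived for 5 days. Compounds at 15 concentrations were added with 10.0nM ICI-182,780 for 22hr at 37C. Luminescence was read with ONE-Glo.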

Row | Compound | Potency [1] | Potency [2] | Potency [3] | Potency [4] | Potency [5] | Potency [6] | Potency [7] | Potency [8] | Potency [9] | Potency [10] | Potency [11] | outcome [12] | Potency [13] | Potency [14] | Potency [15] | Potency [16] | outcome [17] | Potency [18] | Potency [19]
1 | CN(C)c1ccc(C(=C2C=CC(=[N+](C)C)C=C2)c2ccccc2)cc1 | 172 nM (active) and 376 nM (active) and 237 nM (active) | 3.86 µM (active) and 3.35 µM (active) and 2.66 µM (active) | 5.31 µM (active) [middle of 4 runs] | 7.5 µM (active) [middle of 4 runs] | inactive | 29.8 µM (active) and inactive | inactive | 8.63 µM (active) and 6.68 µM (active) and 7.5 µM (active) | 9.69 µM (active) and 7.5 µM (active) and 8.41 µM (active) | 8.49 µM (active) [middle of 4 runs] | 8.49 µM (active) [middle of 4 runs] | inactive | 26.9 µM (active) and inactive | inactive |  |  |  |  | 
2 | CCCN[C@H]1CCc2nc(N)sc2C1 | inactive | inactive | inactive | inactive | inactive |  | inactive | inactive | inactive | inactive | inactive | inactive |  |  | inactive | inactive |  |  | 
3 | CC(C)(C)NCC(O)c1cc(O)cc(O)c1 (stereo not given) | inactive | inactive | inactive | inactive | 2.03 µM (active) |  | inactive | inactive | inactive | inactive | inactive | inactive | inactive | inactive | inactive | inactive |  |  | 
4 | CCCCCCCCCCCC[N+](C)(C)C | 384 nM (active) and 24.3 nM (active) and 6.86 µM (active) | 13.6 µM (active) and 9.69 µM (active) and 13.7 µM (active) | 60.9 µM (active) | 68.6 µM (active) | inactive | inactive | inactive |  |  | inactive | inactive |  | inactive |  | 54.5 µM (active) |  |  |  | 
5 | CCCCCC(=O)O[C@]1(C(C)=O)CC[C@H]2[C@@H]3CCC4=CC(=O)CC[C@]4(C)[C@H]3CC[C@@]21C |  | 60.7 µM (active) and 29.8 µM (active) | inactive | inactive | inactive |  |  | 43 µM (active) and 33.5 µM (active) |  | inactive |  |  | inactive |  | inactive | 21.1 µM (active) | inactive | 6.68 µM (active) | inactive
6 | Cc1cccc2n[nH]nc12 | inactive | inactive | inactive | inactive | inactive | inactive | inactive | inactive | inactive | inactive | inactive | inactive | inactive | inactive | inactive |  |  |  | 
7 | CCN(CC)c1ccc2c(C)cc(=O)oc2c1 | 24.5 µM (active) and 54.5 µM (active) | inactive |  | inactive | inactive | inactive | 30.9 µM (active) and 34.4 µM (active) | inactive | inactive | inactive | inactive |  | inactive |  | inactive |  |  |  | inactive
8 | CC(C)(C)NC(=O)[C@@H]1CN(Cc2cccnc2)CCN1C[C@@H](O)C[C@@H](Cc1ccccc1)C(=O)N[C@H]1c2ccccc2C[C@H]1O | inactive | inactive | inactive | inactive |  |  | inactive | inactive | inactive | inactive | inactive | inactive |  |  | inactive | inactive |  |  | 
